Laboratory results from PubChem BioAssay (NCI).
This is part of a sample that, as a whole, favours compounds with a hit. Of some 83,000 tested, about 20% had one in any assay.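 Interpretation: 100, growth as untreated; towards 0, rising growth inhibition; 0, no net growth; 0 to -100, cell death. Compounds scoring below 10 were considered active.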 Activity calls are given as the source filed them.

Columns and labels:
Test in all cases: NCI-60 one-dose screen, 48 h (100 = growth as untreated, 0 = no growth, -100 = all killed)
Conditions in all cases: 10 µM unless noted
NCI/ADR-RES ovarian = test system: NCI/ADR-RES ovarian
T-47D breast = test system: T-47D breast
BT-549 breast = test system: BT-549 breast
MDA-MB-435 melanoma = test system: MDA-MB-435 melanoma
SW-620 colon = test system: SW-620 colon
MCF7 breast = test system: MCF7 breast
HCT-116 colon = test system: HCT-116 colon
KM12 colon = test system: KM12 colon
HCC-2998 colon = test system: HCC-2998 colon

Measured: growth

O=C(Nc1ccc([N+](=O)[O-])cc1)C(Cl)(Cl)Cl
inactive: NCI/ADR-RES ovarian 99.6% | T-47D breast 80.7% | BT-549 breast 91.6% | MDA-MB-435 melanoma 104% | SW-620 colon 105% | MCF7 breast 85.9% | HCT-116 colon 91.1% | KM12 colon 97.1%

CC[C@H](C)[C@H](NC(=O)[C@H]1CCCCN1C)C(=O)N(C)[C@H](CC(=O)c1nc(C(=O)N[C@@H](Cc2ccccc2)C[C@H](C)C(=O)O)cs1)C(C)C
inactive: NCI/ADR-RES ovarian 113% | T-47D breast 64.8% | BT-549 breast 63% | MDA-MB-435 melanoma 15.5% | SW-620 colon 50.2% | MCF7 breast 23.1% | HCT-116 colon 77.3% | HCC-2998 colon 87.9% | KM12 colon 65.1%

CC1=C(CNO)C2=C(C)C3(CC3)[C@@](C)(O)C(=O)C2=C1
active: T-47D breast -3.61% | BT-549 breast -13% | HCT-116 colon 2.04% | HCC-2998 colon -33.4%
inactive: NCI/ADR-RES ovarian 29.7% | MDA-MB-435 melanoma 92.1% | SW-620 colon 65.7% | MCF7 breast 10.6% | KM12 colon 70%

CC(=O)Nc1nc2c(s1)CC[C@@]1(C)C2=CC[C@H]2[C@@H]3CC[C@H](O)[C@@]3(C)CC[C@@H]21
inactive: NCI/ADR-RES ovarian 45.5% | T-47D breast 82% | BT-549 breast 42.6% | SW-620 colon 44.8% | MCF7 breast 24.6% | HCT-116 colon 30.3% | HCC-2998 colon 96% | KM12 colon 49.4%
active: MDA-MB-435 melanoma 5.93%

COc1cccc(C=NC(Cc2cnc[nH]2)C(=O)O)c1O (centres undefined)
inactive: NCI/ADR-RES ovarian 98.4% | T-47D breast 108% | BT-549 breast 91.1% | MDA-MB-435 melanoma 84.2% | SW-620 colon 102% | MCF7 breast 93.4% | HCT-116 colon 97.8% | KM12 colon 104%

N#Cc1c(Br)n(C2OC(CO)C(O)C2O)c2ncnc(N)c12 (centres undefined)
inactive: NCI/ADR-RES ovarian 52.9% | BT-549 breast 73.5% | MDA-MB-435 melanoma 51.4% | SW-620 colon 30.5% | HCT-116 colon 40.3% | HCC-2998 colon 83.7% | KM12 colon 34%
active: T-47D breast 9.15% | MCF7 breast 3.47%

O=C(Nc1ccc(O)cc1)C(Cl)(Cl)Cl
inactive: NCI/ADR-RES ovarian 99.4% | T-47D breast 89.5% | BT-549 breast 91.2% | MDA-MB-435 melanoma 103% | SW-620 colon 110% | MCF7 breast 99.1% | HCT-116 colon 103% | KM12 colon 103%

C=CCCCN=C=S
inactive: NCI/ADR-RES ovarian 87.2% | T-47D breast 47.3% | BT-549 breast 67.1% | MDA-MB-435 melanoma 61.2% | SW-620 colon 66.5% | MCF7 breast 40.5% | HCT-116 colon 44.7% | HCC-2998 colon 102% | KM12 colon 49.9%
